# High-throughput results: PubChem BioAssay, The Scripps Research Institute Molecular Screening Center
# This is a sample that favours compounds with a hit; in the whole collection about 4.1% have one here.
# hgDAF-12 ag: H. glycines DAF-12 receptor agonists, primary screen, cell-based, luminescence, HEK293, GAL4 fusion, UAS-luciferase; HEK293 GAL4-hgDAF12 UAS-luciferase reporter, agonist luminescence; normalized to butyrate control; AID 687014, 2013; activation, % at 6.8 µM; Nuclear hormone receptor DAF-12 (Heterodera glycines), GAL4 fusion; actives 1.8% (n = 370,000);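 active = activation above a cutoff set at the mean of all screened compounds plus 3 SD, cut at about 10% in these data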;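 note: 0% = DMSO wells and 100% = sodium butyrate wells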
# DAX1 inh-1: DAX1 (NR0B1) inhibitors on StAR promoter, primary screen, cell-based, luminescence, SF-1 (NR5A1), full-length DAX-1; HEK293T StAR-luciferase reporter, SF-1/DAX-1 repression relief; inhibition, % at 6.8 µM; actives 1.1% (n = 370,000); AID 652010, 2013;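 active = inhibition above the mean over all tested compounds plus 3 SD, cut at about 3.6% in these data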;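 note: 0% = DAX-1 cells with DMSO and 100% = cells lacking DAX-1 with DMSO; higher inhibition means more luminescence from relief of DAX-1 repression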
# hcDAF12 agonist: H. contortus DAF-12 nuclear receptor activators, primary screen, cell-based, luminescence, HEK293, lit1-tk-luc reporter. HEK293 hcDAF-12 lit1-tk-luc reporter; 0% DMSO, 100% Δ7-dafachronic acid. activation, % at 6.8 µM. actives 1.4% (n = 370,000);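 active = activation above the mean of all tested compounds plus 3 SD, cut at about 5.5% in these data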;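 note: 100% = response to 3 µM Δ7-dafachronic acid high control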
# ssDAF12 agonist: S. stercoralis DAF-12 nuclear receptor activators, primary screen, cell-based, luminescence, HEK293, GRIP1 co-expression, lit1-tk-luc. HEK293 ssDAF-12/GRIP1 lit1-tk-luc reporter; % of 3 µM dafachronic acid response. activation, % at 6.8 µM. actives 1% (n = 370,000). AID 652126, 2013;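 active = activation above the mean over all tested compounds plus 3 SD, cut at about 0.9% in these data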;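 note: 0% = DMSO-only wells and 100% = 3 µM delta7-dafachronic acid wells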
# DAX1 inh-2: DAX1 (NR0B1) inhibitors, primary screen, cell-based, HEK293, Gal4-DAX1, luciferase luminescence. Nuclear receptor subfamily 0 group B member 1 (Homo sapiens), P51843. HEK293 Gal4-DAX1 luciferase reporter. inhibition, % at 6.75 µM. actives 0.99% (n = 340,000). AID 504766, 2011;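 active = inhibition above the mean over all tested compounds plus 3 SD, cut at about 4.2% in these data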;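 note: 0% = DAX1-transfected cells with DMSO and 100% = empty-vector control cells with DMSO; inhibition shows as a rise in luminescence from relieved DAX1 repression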
# Target sequence (P51843 207-470 limits assumed): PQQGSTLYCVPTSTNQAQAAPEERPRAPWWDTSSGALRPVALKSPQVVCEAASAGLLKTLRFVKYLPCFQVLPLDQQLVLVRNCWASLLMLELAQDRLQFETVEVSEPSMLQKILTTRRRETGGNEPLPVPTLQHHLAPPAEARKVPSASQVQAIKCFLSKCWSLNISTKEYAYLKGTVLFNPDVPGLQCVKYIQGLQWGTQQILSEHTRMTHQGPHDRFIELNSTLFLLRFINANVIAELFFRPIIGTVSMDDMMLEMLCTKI
# An asterisk follows results filed as active; x = not tested or not shown.
SMILES,hgDAF-12 ag,DAX1 inh-1,hcDAF12 agonist,ssDAF12 agonist,DAX1 inh-2
Brc1ccc2nc(-c3ccco3)c(CC3CCCCC3)n2c1,-0.2,0.7,1.3,1.3*,x
O=C(c1[nH]c(C(F)(F)F)nc1-c1ccccc1)N1CCN(c2ccc(C(F)(F)F)cn2)CC1,-1.5,1.0,-1.8,-1.0,x
CC(=O)C1=C(O)C(=O)OC1c1ccc(C)cc1 (stereo unspecified),-2.7,0.1,-1.0,-1.4,2.6
COc1ccc(N(CC(=O)Nc2cc(Cl)ccc2OC)C2=NC3CS(=O)(=O)CC3S2)cc1 (stereo unspecified),0.0,-1.0,0.3,-0.5,1.0
COCOCCn1cc(CN2CCS(=O)(=O)N(Cc3ccc(-c4cccc(N(C)C)c4)cc3)C(C(C)C)C2=O)nn1 (stereo unspecified),0.8,-0.5,-3.3,-2.0,-1.1
COc1ccc2c(=O)c(-c3ccc4c(c3)OCO4)coc2c1,17.2*,3.5,5.7*,0.6,2.4
COc1ccc(NC(=O)c2cc(C3CCCCN3C(=O)OCc3ccccc3)on2)c(C)c1 (stereo unspecified),-2.3,-0.5,-3.6,-1.8,x
Cc1ccc(S(=O)(=O)NCc2csc(C)n2)cc1,1.6,0.0,-0.3,-0.5,1.2
NS(=O)(=O)c1ccc(CCNC(=O)c2ccc(Cl)c(S(=O)(=O)NCc3ccco3)c2)cc1,-2.6,-0.5,1.3,1.3*,0.1
O=C(Cc1ccccc1)c1ccc(N2CCOCC2)cc1,11.1*,1.1,0.8,-0.6,1.1
COc1ccc2nc(NC3=NCCC3)sc2c1,5.6,1.7,-0.3,-1.0,2.7
O=C(O)c1cc(NC(=O)c2ccc(Cl)c([N+](=O)[O-])c2)cc(C(=O)O)c1,-0.5,1.0,0.2,-0.7,0.6
Cc1cc(NC(=O)CSc2nc3c(C)ccc(C)c3cc2C#N)no1,-0.1,-0.4,-1.2,-1.0,5.7*
Oc1ccc(C2CNCc3sccc32)cc1O (stereo unspecified),0.2,-0.2,-2.2,1.0*,-0.5
O=C(O)c1cc(-c2ccc3c(c2)OCCO3)n[nH]1,4.5,1.1,-1.3,-0.8,0.0
C(=N\N1CCN(c2ccccn2)CC1)/c1ccccn1,6.0,1.6,2.7,1.1*,1.7
C=CC[C@@H]1NN2C(=O)[C@@H](C)[C@@H]3c4ccccc4C=NN3[C@@H]2c2ccccc21,-0.9,-0.6,-0.6,-1.1,x
Cc1ccc(OCC(=O)N/N=C/c2c[nH]c3ccccc23)c([N+](=O)[O-])c1,2.2,-0.7,6.2*,-0.5,1.9
O=[N+]([O-])c1ccc(C2Nc3cccc4cccc(c34)N2)cc1,1.9,-0.4,3.1,1.6*,1.0
COc1cc(NC(=O)Cn2ccsc2=N)c(C)cc1[N+](=O)[O-],5.5,-2.3,1.3,-0.8,0.7
COc1ccc(/C=C2\SC(=O)N(CC(=O)N(C)C3CCS(=O)(=O)C3)C2=O)cc1 (stereo unspecified),1.6,1.4,1.8,1.0*,1.3
O=C(OCC(=O)N1CCCC1)c1ccccc1O,3.4,0.9,3.5,0.3,3.6
CC(C)(C)c1ccc(C(=O)/C(C#N)=C/c2cccs2)cc1,0.0,0.2,0.0,-1.8,4.6*
O=[N+]([O-])c1ccc(/C=N/NC(=S)Nc2ccccc2F)o1,1.6,-1.6,1.3,-1.3,2.2
O=S(=O)(Nc1ccc(-c2cn3ccccc3n2)cc1)c1ccccc1,5.9,0.1,0.6,-1.1,4.3*
CN(C)c1ccc(NC(=O)Nc2ccc3c(c2)nnn3C)cc1,6.3,0.5,1.0,-0.1,6.5*
COc1cc(NS(=O)(=O)c2ccc(NC(=S)NC(=O)c3ccco3)cc2)nc(OC)n1,1.4,0.2,0.0,-0.9,4.7*
O=C(COC(=O)C1=COCCO1)Nc1ccccc1,0.5,0.5,1.1,-0.3,4.4*
